# From the supplement of paper PMC11732987, “Enantioselective OTUD7B fragment discovery through chemoproteomics screening and high-throughput optimisation” (Communications Chemistry, 2025)
# Values without a mark were called inactive.
# Tests used:
# Assay in all cases: log2 ratio of Biotin-Ahx-Ub-VS probe labelling (fragment/DMSO); higher = less target engagement (more negative = stronger competition), active = hit call of the paper (q ≤ 0.05, log2 ratio ≤ -1)
# Settings in all cases: compound concentration: 200 uM; treatment time: 3 h
# ALG13 = target: T1, ALG13 (UniProt Q9NP73)
# T1 sequence (whole entry): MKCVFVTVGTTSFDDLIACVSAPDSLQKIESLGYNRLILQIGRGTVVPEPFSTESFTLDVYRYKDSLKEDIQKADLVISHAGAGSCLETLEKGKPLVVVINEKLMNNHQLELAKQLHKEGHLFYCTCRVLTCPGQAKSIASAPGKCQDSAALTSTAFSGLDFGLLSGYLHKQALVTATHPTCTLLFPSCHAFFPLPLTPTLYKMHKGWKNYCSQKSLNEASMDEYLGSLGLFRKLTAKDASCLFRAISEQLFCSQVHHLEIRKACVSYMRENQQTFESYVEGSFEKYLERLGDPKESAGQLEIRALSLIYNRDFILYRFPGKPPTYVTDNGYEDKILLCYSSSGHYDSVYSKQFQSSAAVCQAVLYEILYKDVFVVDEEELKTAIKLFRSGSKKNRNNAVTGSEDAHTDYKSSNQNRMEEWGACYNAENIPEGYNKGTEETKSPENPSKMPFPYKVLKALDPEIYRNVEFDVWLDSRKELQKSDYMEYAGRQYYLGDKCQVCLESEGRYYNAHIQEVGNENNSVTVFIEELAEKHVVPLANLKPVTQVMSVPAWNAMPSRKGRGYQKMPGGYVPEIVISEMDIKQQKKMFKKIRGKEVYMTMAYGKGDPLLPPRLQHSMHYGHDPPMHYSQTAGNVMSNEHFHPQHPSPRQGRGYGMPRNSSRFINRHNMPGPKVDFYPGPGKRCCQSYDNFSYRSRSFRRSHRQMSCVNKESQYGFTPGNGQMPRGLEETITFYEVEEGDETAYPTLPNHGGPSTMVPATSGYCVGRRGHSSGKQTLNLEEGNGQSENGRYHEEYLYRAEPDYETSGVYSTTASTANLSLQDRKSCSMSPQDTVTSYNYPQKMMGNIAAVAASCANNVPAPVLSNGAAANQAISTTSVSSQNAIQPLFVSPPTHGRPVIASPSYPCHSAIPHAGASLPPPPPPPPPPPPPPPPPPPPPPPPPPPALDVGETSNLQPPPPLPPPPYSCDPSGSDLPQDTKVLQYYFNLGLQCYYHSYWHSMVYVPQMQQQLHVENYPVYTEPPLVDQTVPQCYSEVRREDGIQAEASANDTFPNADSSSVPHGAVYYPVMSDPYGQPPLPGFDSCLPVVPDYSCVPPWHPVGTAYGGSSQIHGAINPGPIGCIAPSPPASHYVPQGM
# Summary of the method: (§1)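 Fragment (200 µM) or vehicle was incubated for 3 h with triplicate HEK293T lysate samples of 495 µg, which were then treated with Biotin-Ahx-Ub-VS at 0.5 µM final for 1 h. Labelled DUBs were enriched on NeutrAvidin, digested with LysC and trypsin, and analysed by diaPASEF LC-MS/MS. Values are average log2 fragment/vehicle ratios from an unpaired t-test on global-median-normalised Spectronaut label-free quantities, using proteins with ≥2 unique peptides.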
# ATXN3 = ATXN3 (UniProt P54252)
# Summary of the method: as §1
# BAP1 = target: T2, BAP1 (UniProt Q92560)
# T2 sequence (whole entry): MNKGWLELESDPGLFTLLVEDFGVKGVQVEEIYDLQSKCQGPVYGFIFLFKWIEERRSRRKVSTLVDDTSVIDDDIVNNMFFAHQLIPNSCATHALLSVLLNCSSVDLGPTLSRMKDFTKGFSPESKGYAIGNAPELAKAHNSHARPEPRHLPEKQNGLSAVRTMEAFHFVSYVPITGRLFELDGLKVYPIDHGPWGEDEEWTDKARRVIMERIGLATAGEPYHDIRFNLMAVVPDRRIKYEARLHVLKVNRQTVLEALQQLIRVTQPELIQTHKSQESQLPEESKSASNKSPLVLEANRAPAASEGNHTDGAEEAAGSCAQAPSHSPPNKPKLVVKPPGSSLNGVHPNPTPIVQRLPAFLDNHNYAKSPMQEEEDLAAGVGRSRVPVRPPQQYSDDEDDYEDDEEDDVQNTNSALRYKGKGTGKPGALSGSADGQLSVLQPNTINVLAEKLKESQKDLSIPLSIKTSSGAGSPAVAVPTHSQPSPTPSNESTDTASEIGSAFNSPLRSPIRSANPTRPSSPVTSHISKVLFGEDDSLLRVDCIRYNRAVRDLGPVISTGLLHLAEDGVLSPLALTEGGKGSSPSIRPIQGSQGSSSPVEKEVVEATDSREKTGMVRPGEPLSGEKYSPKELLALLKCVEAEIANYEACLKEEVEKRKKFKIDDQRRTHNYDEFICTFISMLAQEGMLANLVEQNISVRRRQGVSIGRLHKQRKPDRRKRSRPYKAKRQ
# Summary of the method: as §1
# EIF3F = EIF3F (UniProt O00303)
# Summary of the method: as §1
# EIF3H = EIF3H (UniProt O15372)
# Summary of the method: as §1
# FAM105A = target: T3, FAM105A (UniProt Q9NUU6)
# T3 sequence (whole entry): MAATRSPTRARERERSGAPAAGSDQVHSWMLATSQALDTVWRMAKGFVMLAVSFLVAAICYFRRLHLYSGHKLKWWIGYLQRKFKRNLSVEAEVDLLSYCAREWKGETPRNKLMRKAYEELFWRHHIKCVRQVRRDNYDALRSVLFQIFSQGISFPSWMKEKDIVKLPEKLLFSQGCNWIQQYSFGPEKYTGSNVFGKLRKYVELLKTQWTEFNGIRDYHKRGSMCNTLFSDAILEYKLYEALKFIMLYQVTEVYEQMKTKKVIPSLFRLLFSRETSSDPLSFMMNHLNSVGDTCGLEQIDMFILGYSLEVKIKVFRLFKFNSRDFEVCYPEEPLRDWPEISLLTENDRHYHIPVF
# Summary of the method: as §1
# OTUB1 = OTUB1 (UniProt Q96FW1)
# Summary of the method: as §1
# OTUD4 = target: T4, OTUD4 (UniProt Q01804)
# T4 sequence (whole entry): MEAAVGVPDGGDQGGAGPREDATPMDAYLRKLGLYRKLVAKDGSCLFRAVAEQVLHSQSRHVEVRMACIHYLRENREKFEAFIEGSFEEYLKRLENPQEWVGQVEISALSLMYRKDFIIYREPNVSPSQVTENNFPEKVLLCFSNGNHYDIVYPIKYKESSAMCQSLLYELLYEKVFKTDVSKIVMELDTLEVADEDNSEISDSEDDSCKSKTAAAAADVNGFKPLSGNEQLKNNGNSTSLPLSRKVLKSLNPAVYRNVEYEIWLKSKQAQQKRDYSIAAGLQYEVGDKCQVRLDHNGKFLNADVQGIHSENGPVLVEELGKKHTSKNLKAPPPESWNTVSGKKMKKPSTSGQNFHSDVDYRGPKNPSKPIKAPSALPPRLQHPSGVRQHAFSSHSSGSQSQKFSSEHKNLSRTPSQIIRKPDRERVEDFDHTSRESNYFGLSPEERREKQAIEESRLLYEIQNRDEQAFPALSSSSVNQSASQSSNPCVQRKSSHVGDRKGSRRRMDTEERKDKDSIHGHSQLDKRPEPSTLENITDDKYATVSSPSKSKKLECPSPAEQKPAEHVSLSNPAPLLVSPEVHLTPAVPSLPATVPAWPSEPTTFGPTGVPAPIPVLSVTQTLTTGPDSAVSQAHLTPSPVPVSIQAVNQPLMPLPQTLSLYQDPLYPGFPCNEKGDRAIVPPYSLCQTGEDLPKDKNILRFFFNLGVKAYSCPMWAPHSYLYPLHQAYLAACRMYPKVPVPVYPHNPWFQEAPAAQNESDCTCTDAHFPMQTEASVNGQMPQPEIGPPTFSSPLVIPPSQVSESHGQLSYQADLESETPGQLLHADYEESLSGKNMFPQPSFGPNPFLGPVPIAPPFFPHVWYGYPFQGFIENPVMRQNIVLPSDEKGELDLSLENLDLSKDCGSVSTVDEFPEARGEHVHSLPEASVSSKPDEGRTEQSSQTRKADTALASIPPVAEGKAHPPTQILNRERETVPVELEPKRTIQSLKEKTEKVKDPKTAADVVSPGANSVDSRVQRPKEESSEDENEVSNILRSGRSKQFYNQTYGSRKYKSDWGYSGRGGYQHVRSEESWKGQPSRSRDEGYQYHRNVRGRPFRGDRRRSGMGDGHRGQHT
# Summary of the method: as §1
# OTUD5 = target: T5, OTUD5 (UniProt Q96G74)
# T5 sequence (whole entry): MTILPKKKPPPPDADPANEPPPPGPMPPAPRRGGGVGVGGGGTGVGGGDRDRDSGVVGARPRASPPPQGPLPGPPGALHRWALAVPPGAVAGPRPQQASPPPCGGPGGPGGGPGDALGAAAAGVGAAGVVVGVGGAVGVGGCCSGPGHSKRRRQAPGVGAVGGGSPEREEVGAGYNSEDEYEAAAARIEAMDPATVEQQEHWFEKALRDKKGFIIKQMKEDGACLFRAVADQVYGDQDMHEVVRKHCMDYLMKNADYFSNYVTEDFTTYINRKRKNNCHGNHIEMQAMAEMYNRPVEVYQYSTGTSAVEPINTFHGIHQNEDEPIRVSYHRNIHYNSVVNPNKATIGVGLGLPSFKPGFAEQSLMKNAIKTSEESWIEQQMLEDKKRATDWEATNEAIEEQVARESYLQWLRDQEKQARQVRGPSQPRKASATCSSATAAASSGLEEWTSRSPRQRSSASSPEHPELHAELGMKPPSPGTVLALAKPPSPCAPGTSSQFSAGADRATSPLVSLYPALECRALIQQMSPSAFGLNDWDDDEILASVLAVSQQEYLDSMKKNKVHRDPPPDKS
# Summary of the method: as §1
# EIF3H, sequence (O15372 whole entry): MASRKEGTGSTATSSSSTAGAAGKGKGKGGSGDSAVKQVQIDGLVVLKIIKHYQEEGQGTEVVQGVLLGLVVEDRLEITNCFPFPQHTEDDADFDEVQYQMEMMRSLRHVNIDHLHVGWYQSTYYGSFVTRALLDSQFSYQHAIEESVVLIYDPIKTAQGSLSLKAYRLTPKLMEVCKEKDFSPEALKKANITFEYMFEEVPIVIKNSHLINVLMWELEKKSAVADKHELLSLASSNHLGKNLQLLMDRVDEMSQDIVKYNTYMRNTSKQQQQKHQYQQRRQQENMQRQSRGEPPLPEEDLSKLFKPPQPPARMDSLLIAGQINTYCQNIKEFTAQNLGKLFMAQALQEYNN
# OTUB1, sequence (Q96FW1 whole entry): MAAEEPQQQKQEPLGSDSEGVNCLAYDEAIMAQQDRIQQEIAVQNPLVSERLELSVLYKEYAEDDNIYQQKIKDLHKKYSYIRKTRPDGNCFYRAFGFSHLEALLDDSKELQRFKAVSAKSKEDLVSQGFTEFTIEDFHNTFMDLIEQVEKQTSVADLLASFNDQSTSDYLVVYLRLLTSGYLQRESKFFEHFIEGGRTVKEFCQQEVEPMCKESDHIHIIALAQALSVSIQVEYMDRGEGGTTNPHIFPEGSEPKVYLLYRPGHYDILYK
# EIF3F, sequence (O00303 whole entry): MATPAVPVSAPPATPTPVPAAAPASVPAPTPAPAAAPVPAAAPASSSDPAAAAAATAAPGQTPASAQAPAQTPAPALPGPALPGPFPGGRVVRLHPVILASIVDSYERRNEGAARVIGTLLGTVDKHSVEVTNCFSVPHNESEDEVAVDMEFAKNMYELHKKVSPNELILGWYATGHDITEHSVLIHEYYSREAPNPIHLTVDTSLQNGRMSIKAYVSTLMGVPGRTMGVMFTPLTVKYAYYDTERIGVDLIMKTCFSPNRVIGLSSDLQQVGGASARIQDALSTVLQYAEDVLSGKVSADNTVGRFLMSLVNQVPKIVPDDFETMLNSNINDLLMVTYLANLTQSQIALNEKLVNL
# ATXN3, sequence (P54252 whole entry): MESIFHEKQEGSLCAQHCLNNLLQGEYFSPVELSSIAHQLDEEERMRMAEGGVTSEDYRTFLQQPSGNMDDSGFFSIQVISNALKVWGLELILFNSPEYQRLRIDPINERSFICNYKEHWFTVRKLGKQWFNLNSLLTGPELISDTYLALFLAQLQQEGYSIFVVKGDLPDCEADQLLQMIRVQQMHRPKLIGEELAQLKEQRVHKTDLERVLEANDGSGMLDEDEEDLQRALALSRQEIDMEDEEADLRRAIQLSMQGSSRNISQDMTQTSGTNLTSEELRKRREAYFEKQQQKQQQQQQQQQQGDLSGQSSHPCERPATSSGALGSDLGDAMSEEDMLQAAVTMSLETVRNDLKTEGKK
compound,measurement,setting,value
O=C(CCl)NC1CCS(=O)(=O)c2ccccc21 (centres undefined),log2 ratio of Biotin-Ahx-Ub-VS probe labelling,ALG13,-0.299
same,log2 ratio of Biotin-Ahx-Ub-VS probe labelling,ATXN3,-0.496
same,log2 ratio of Biotin-Ahx-Ub-VS probe labelling,BAP1,-2.77 (active)
same,log2 ratio of Biotin-Ahx-Ub-VS probe labelling,EIF3F,-0.00472
same,log2 ratio of Biotin-Ahx-Ub-VS probe labelling,EIF3H,-0.0327
same,log2 ratio of Biotin-Ahx-Ub-VS probe labelling,FAM105A,-0.0548
same,log2 ratio of Biotin-Ahx-Ub-VS probe labelling,OTUB1,0.0659
same,log2 ratio of Biotin-Ahx-Ub-VS probe labelling,OTUD4,-1.76 (active)
same,log2 ratio of Biotin-Ahx-Ub-VS probe labelling,OTUD5,-0.271
